This note sets out measurements from PubChem BioAssay (Tox21).

Records with an inconclusive call do not appear. Where a call stands in place of a potency, no number is given. Active and inactive are the calls of the source. Calls follow the shape of the dose curve; as a rule, active = well fitted cell-killing curve with a large enough effect in the repeat runs; inconclusive = weak or mixed curves, or effect the other way; inactive = flat fitted curve, though single readings scatter.

The assay is described as follows: qHTS assay to identify small molecule that activate the aryl hydrocarbon receptor (AhR) signaling pathway - cell viability counter screen (AID 743086).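 Also: HepG2 liver cells carrying the AhR DRE luciferase reporter; nearly all actives have a fitted effect of over 45% in size.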 To be noted: HepG2-AhR-luc viability, CellTiter-Fluor, 24 h; series mostly up to 70.3 µM. The method in brief:
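HepG2-AhR-luc (HG2L7.5c1) cells, 4000/well, treated 24 h at 37 C with compound; viability measured as CellTiter-Fluor fluorescence after 30 min in the same wells as the luciferase read.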
For `COc1cc([C@@H]2c3cc4c(cc3C(O[C@@H]3O[C@@H]5COC(c6cccs6)O[C@H]5[C@H](O)[C@H]3O)C3COC(=O)[C@@H]32)OCO4)cc(OC)c1O` (some centres undefined), the Potency result was “inactive”.

Take `NC(=O)Oc1ccc(Cc2ccccc2)cc1`: the Potency entry was “inactive”.

In the case of `CC(C)(CO)[C@@H](O)C(=O)NCCC(=O)NCCSSCCNC(=O)CCNC(=O)[C@H](O)C(C)(C)CO`, the Potency entry is “inactive”.

With `C#C[C@]1(O)CC[C@H]2[C@@H]3CCC4=C(CCC(=O)C4)[C@H]3CC[C@@]21C`, the Potency entry is “inactive”.

`COCC(=O)Nc1cc(Sc2ccccc2)ccc1N=C(NC(=O)OC)NC(=O)OC`: the Potency entry is “inactive”.

In the case of `CN1C(=O)CN2CCc3ccccc3C2c2cc(Cl)ccc21` (centres undefined), the Potency entry is “inactive”.

Consider `CCSc1ccc2c(c1)N(CCCN1CCN(C)CC1)c1ccccc1S2`, for which the Potency entry was “inactive”.

Take `S=C1SCN(Cc2ccccc2)CN1Cc1ccccc1`: the Potency result was “inactive”.

For `CN(C)C=Nc1c(I)cc(I)c(CCC(=O)O)c1I`, the Potency entry is “inactive”.

On to `CCOC(=O)Oc1c(OC)cc(C(=O)O[C@@H]2C[C@@H]3CN4CCc5c([nH]c6cc(OC)ccc56)[C@H]4C[C@@H]3[C@H](C(=O)OC)[C@H]2OC)cc1OC`, for which the Potency result was “inactive”.

Regarding `CC(C)c1nc(N(C)S(C)(=O)=O)nc(-c2ccc(F)cc2)c1/C=C/C(O)CC(O)CC(=O)O` (centres undefined), the Potency result is “inactive”.

Turning to `CCC[C@@H]1C[C@@H](C(=O)N[C@@H]([C@H]2O[C@H](SC)[C@H](O)[C@@H](O)[C@H]2O)[C@H](C)Cl)N(C)C1`, the Potency entry was “inactive”.

Take `N[C@H](CC(=O)O)C(=O)O`: the Potency result is “inactive”.

With `CN[C@@H]1[C@@H](O)[C@@H](O[C@@H]2[C@@H](O)[C@H](O[C@H]3O[C@H](CN)[C@@H](O)[C@H](O)[C@H]3O)[C@@H](N)C[C@H]2NC(=O)C(O)CN)OC[C@]1(C)O` (some centres undefined), the Potency result was “inactive”.
